Compound activity from PubChem.
EWS-Fli inh: inhibitors of EWS/Fli oncoprotein transcriptional activity; A673 NR0B1-luciferase reporter, viability-normalised; inhibition, % at 12.6 µM; actives 0.67% (n = 350,000); AID 651661;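 active = mean inhibition of at least 50% after viability correction, with every replicate also passing that limit; inconclusive = mean reaches 50% but only one of two replicates passes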;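 note: firefly luciferase signal divided by Alamar Blue viability fluorescence both relative to DMSO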
GSIS activator: GLuc luminescence reporter in INS-1E cells, primary screen for activators of glucose-dependent secretion of insulin. INS-1E GLuc reporter insulin secretion, 2-3 h. activation, % at 16.6 µM. actives 0.61% (n = 370,000). AID 743287;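 active = lowest replicate activation of at least 40%, so every replicate reaches that level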
F508del corr: CFTR F508del correction in bronchial cells. CFBE cells, YFP halide quenching; stimulated with forskolin plus potentiator P3; % fluorescence drop versus neutral controls. activity (quench increase), % at 7.58 µM. actives 0.36% (n = 350,000);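 active = mean added fluorescence quench of at least 8% versus neutral control, with both replicates also reaching 8%; inconclusive = only one of the mean or replicate conditions met; inactive = mean below 8% and not both replicates reaching 8%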;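 note: cells transiently co-express mutant CFTR-F508del with the halide-sensitive YFP; corrector assay measuring rescue of mutant channel to the surface after 24 h compound exposure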
RAD52 anneal inh: inhibitors of human RAD52 DNA annealing. P43351. recombinant RAD52 DNA annealing, FRET fluorescence. inhibition, % at 18.7 µM. actives 0.46% (n = 360,000). AID 651710;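 active = every replicate showing at least 50% inhibition; inconclusive = mean inhibition at least 50% but not in every replicate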
Target sequence (P43351 whole entry, looked up): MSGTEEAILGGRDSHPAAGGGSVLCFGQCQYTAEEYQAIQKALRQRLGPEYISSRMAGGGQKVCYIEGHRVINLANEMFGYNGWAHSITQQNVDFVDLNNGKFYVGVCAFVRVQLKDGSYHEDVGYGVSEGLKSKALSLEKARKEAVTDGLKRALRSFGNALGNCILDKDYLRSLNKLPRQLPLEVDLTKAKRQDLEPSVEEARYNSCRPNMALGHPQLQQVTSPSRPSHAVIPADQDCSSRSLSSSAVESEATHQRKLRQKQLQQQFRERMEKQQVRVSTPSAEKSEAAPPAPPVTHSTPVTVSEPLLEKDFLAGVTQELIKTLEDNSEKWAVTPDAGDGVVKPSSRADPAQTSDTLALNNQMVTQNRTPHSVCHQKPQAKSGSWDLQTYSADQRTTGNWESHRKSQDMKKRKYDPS
LGR2 antag: Drosophila LGR2 receptor signaling inhibition; HEK293 LGR2, CRE-luciferase, bursicon-stimulated, 4 h; inhibition, % at 9.99 µM; actives 0.35% (n = 380,000); AID 720647;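 active = drop in luminescence signal, shown as inhibition above about 50% in the replicate tests, limit read from the data, passing the limit was not always enough; inconclusive = probably only some replicates passing the limit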;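 note: agonist challenge used bursicon conditioned medium at about half maximal strength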
RAD54 inh: blocks human RAD54 Holliday junction branch migration. actives 0.14% (n = 360,000). Q92698. inhibition, % at 10.4 µM. FAM/BHQ fluorescence;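 active = mean normalized replicate activity at least 40 and at least half of replicates scoring 40 or more; inconclusive = only one of the two criteria met; inactive = mean below 40 and under half of replicates reaching 40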;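 note: inhibitors cause a drop in the FAM fluorescence signal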
Large screens that a line does not name were inactive; ! = not confirmed by another sample. Hits are enriched below; roughly 1.8% of the tested compounds scored in any of these assays.

Cc1noc(C)c1NC(=O)N(C)C[C@H]1Oc2ccc(NC(=O)c3ccncc3)cc2C(=O)N([C@H](C)CO)C[C@H]1C	none
CCOCC(=O)Nc1c(C(=O)OCC)oc2ccccc12	GSIS activator 44 (no result: EWS-Fli inh, F508del corr, RAD52 anneal inh)
Cc1ccc(CSc2ncn(-c3ccccc3)n2)cc1	none (no result: EWS-Fli inh, GSIS activator, F508del corr, RAD52 anneal inh, LGR2 antag)
CCCCC1(C2CCCC2)NC(=O)NC1=O (centres undefined)	F508del corr 12
NC(=O)c1cccc(-c2noc(-c3ccccc3F)n2)c1	EWS-Fli inh 87
O=C(NCc1ccco1)c1nc2c(nnn2Cc2ccccc2Cl)c(=O)[nH]1	LGR2 antag 92.8
Cc1ccc(C(=O)c2sc3c(c2N)c(=O)[nH]c(=O)n3CCc2ccccc2)cc1	none (no result: EWS-Fli inh, F508del corr, RAD52 anneal inh, RAD54 inh)
COc1cc(C(=O)NCCNc2nc3cc(C)ccc3cc2C#N)cc(OC)c1OC	none (no result: GSIS activator)
COc1cccc2c1C(=O)c1c(O)c3c(c(O)c1C2=O)C[C@](O)(C(C)=O)C[C@H]3O[C@@H]1C[C@@H](N)[C@@H](O)[C@@H](C)O1	F508del corr 30.9 (no result: GSIS activator)
CCOC(=O)[C@@H]1[C@H]2COc3ccc(Br)cc3[C@@H]2N2C(=O)N(c3ccc(Br)cc3)C(=O)[C@]12C	none
COC(CNC(=O)c1ccc(Cn2c(=S)[nH]c3cc4c(cc3c2=O)OCO4)cc1)OC	none (no result: EWS-Fli inh, GSIS activator, F508del corr, RAD52 anneal inh, LGR2 antag)
COc1ccccc1CNC(=O)Cn1cnnn1	F508del corr 12 (no result: GSIS activator)
CCCCN(C)C1=CC2=CC(=C(C#N)C#N)CCC2CC1 (centres undefined)	F508del corr 34 (no result: RAD54 inh)
Cc1nc(N2CCOCC2)nc(N2CCCC2)c1[N+](=O)[O-]	GSIS activator 53 (no result: EWS-Fli inh, F508del corr, RAD52 anneal inh)
CC1(C)CCCC(C)(C)N1CC(O)COCCOc1ccc(Br)cc1 (centres undefined)	GSIS activator 51 (no result: EWS-Fli inh, F508del corr, RAD52 anneal inh, RAD54 inh)
COc1ccc([C@H]2CC(=O)C=C(c3cc(C)ccc3F)C2)cc1	none
COc1ccc(-c2cnnn2-c2ccc(NC(=O)c3ccco3)cc2)cc1OC	none (no result: EWS-Fli inh, GSIS activator, F508del corr, RAD52 anneal inh, LGR2 antag)
O=C(CSc1ccccc1)NC(=O)NCc1ccccc1	none (no result: RAD54 inh)
Cc1ccc(S(=O)(=O)Nc2ccc3c(c2)C(=O)N([C@@H](C)CO)C[C@H](C)[C@H](CN(C)S(=O)(=O)c2ccc(C)cc2)OCCCC[C@@H](C)O3)cc1	F508del corr 9.1
CC1(C)CC2CC(C)(CN2C(=S)Nc2ccccc2)C1 (centres undefined)	none (no result: RAD54 inh)
Cn1nc(-c2ccc(Cl)cc2)c2cc(C(=O)NCCCN3CCOCC3)sc21	RAD54 inh 84.2 (no result: EWS-Fli inh, GSIS activator, F508del corr, RAD52 anneal inh, LGR2 antag)
Cc1nccn1-c1ncnc2sc3c(c12)CCCC3	GSIS activator 67 (no result: EWS-Fli inh, F508del corr, RAD52 anneal inh, RAD54 inh)
O=C(O)c1cccc(-c2noc(-c3cccc(Cl)c3)n2)c1	LGR2 antag 84 (no result: GSIS activator)
CCOC(=O)C1(CCc2ccccc2)CCN(C(=O)CN2C(=O)CSC2=O)CC1	none
CCCCn1c(N)c(N(Cc2ccccc2OC)C(=O)COc2ccc(C)cc2)c(=O)[nH]c1=O	none
Cc1ccc(S(=O)(=O)Nc2ccc3c(c2)C(=O)N([C@H](C)CO)C[C@H](C)[C@H](CN(C)CC2CCCCC2)OCCCC[C@@H](C)O3)cc1	RAD52 anneal inh 55
CCc1c2c(nc3ccc(OC(=O)N4CCC(N5CCCCC5)CC4)cc13)-c1cc3c(c(=O)n1C2)COC(=O)[C@]3(O)CC	EWS-Fli inh 64, LGR2 antag inconclusive
COc1ccc([C@H]2CC(=O)C=C(c3cc(Br)ccc3OC)C2)cc1	none
COC(=O)C1=CN(c2ccc(N3CCOCC3)cc2)C(N)=C(C#N)C1c1ccccc1 (centres undefined)	none (no result: RAD54 inh)
Cc1cnc(NC(=O)C2CC(=O)N(c3ccc4c(c3)OCCO4)C2)s1 (centres undefined)	none (no result: RAD54 inh)
c1ccc(-c2nc(-c3nccc4ccccc34)oc2-c2ccccc2)cc1	LGR2 antag 60 (no result: GSIS activator, RAD54 inh)
COc1cc(OC)c2c(-c3cccc(-c4cccc(C)c4)c3)cc(=O)oc2c1	EWS-Fli inh 54
COc1ccc2nc(CCN(C)C(=O)C3CCC(=O)N(Cc4cccc(F)c4)C3)[nH]c2c1 (centres undefined)	GSIS activator 61.5
COc1ccc(-c2nc(CCNC(=O)c3ccco3)cs2)cc1OC	GSIS activator 89
CC(C)NC(=O)OC[C@H]1O[C@H](C#Cc2ccc(C(C)(C)C)cc2)C=C[C@H]1O	GSIS activator 64 (no result: RAD54 inh)
Cc1ccc(-c2ccc3c(c2)O[C@H](CN(C)Cc2ccncc2)[C@@H](C)CN([C@@H](C)CO)S3(=O)=O)cc1	EWS-Fli inh 72
CCCCCCC1CCC(C(=O)Nn2c(C)nc3ccccc3c2=O)CC1 (centres undefined)	GSIS activator 69 (no result: EWS-Fli inh, F508del corr, RAD52 anneal inh)
Cc1ccc(C(=O)Nc2cccc(C(F)(F)F)c2)cc1NC(=O)c1nccn1C	none
C[C@@H]1CCCCO[C@@H](CN(C)CC2CCCCC2)[C@H](C)CN([C@@H](C)CO)C(=O)c2cc(NS(=O)(=O)c3ccc(Cl)cc3)ccc2O1	none (no result: RAD52 anneal inh)
C[C@@H]1CN([C@H](C)CO)C(=O)c2cccc(N(C)C)c2O[C@H]1CN(C)Cc1ccc2c(c1)OCO2	none
COc1cccc(-c2ccc(C3[C@@H]4CN(C(=O)c5cnccn5)C[C@H]3N4)cc2)c1 (some centres undefined)	EWS-Fli inh 52! (no result: RAD54 inh)
COc1cc(OC)c2c(-c3cccc(-c4ccc(O)cc4)c3)cc(=O)oc2c1	EWS-Fli inh 53
CCn1c(CNC(=O)c2cccc(C)c2)nnc1SCC(=O)N1CCOCC1	GSIS activator 44 (no result: EWS-Fli inh)
C[C@H](CO)N1C[C@H](C)[C@@H](CN(C)Cc2ccc(C(F)(F)F)cc2)OCCCC[C@H](C)Oc2ccc(NC(=O)c3ccccc3)cc2C1=O	none
COc1ccc(CN(C)C[C@H]2Oc3ccc(NC(=O)Nc4ccccc4)cc3C(=O)N([C@H](C)CO)C[C@H]2C)cc1	none
COc1cccc(C(=O)Nc2ccc3ccccc3c2)c1	LGR2 antag inconclusive
COc1cc2oc3ccc(C#Cc4ccc(N)cc4)cc3c(=O)c2cc1OC	none
O=C(O)CSCC(=O)Nc1cc(C(F)(F)F)ccc1Cl	GSIS activator 49 (no result: EWS-Fli inh, F508del corr, RAD52 anneal inh)
COc1cccc(NC(=O)COc2ccc3c(c2)CCC3)c1	none (no result: LGR2 antag, RAD54 inh)
COc1ccc2c3c([nH]c2c1)[C@H](CO)N(C(=O)CN(C)C)CC31CN(CC2CC2)C1	RAD52 anneal inh 50 (no result: RAD54 inh)
O=C(NN1C(=O)C2C3C=CC(O3)C2C1=O)c1cccc(Br)c1 (centres undefined)	GSIS activator 78
CCC(=O)N(C)C[C@@H]1Oc2cc(C#Cc3ccccc3)ccc2S(=O)(=O)N([C@H](C)CO)C[C@@H]1C	none
Cc1ccc(C)c(Cn2nnc3c(=O)[nH]c(C(=O)NCc4ccco4)nc32)c1	none (no result: EWS-Fli inh, F508del corr)
COc1cc2c(-c3ccccc3)c(C)oc2cc1/C=N/NC(N)=S	F508del corr 8.1
CCOC(=O)Nc1ccc2c(c1)N(C(=O)CCN1CCN(C)CC1)c1ccccc1S2	none (no result: EWS-Fli inh, GSIS activator, F508del corr, RAD52 anneal inh, LGR2 antag)
O=C(/C=C\c1ccco1)Nc1nc(-c2ccc3ccccc3c2)cs1	LGR2 antag 55 (no result: F508del corr, RAD54 inh)
COc1ccc(-c2cnnn2-c2ccc(N)cc2)cc1OC	GSIS activator 53 (no result: EWS-Fli inh, F508del corr, RAD52 anneal inh)
CN(CCC#N)c1ccc(/C=C(\C#N)c2ccccn2)cc1	LGR2 antag 73.0
C[C@@H]1CCCCO[C@@H](CN(C)C(=O)C2CCCCC2)[C@H](C)CN([C@@H](C)CO)C(=O)c2cc(NC(=O)c3ccccc3)ccc2O1	none
Cc1ccc(/C=C/C(=O)Nc2ccc([N+](=O)[O-])cc2)o1	none
Cn1c2ccccc2c(=O)c2ccc(C#CC3(N)CCCCC3)cc21	none
